The text below walks through data of ChEMBL document CHEMBL3988442, “University of Dundee, Small-Polar-MMV Screening Library” (2021).

Hit rate of the full screen: of about 48,000 compounds, about 13,000 (27%) showed an effect of 50% or more. The list shows a part of the results.

This assay deals with Wolbachia pipientis. Description: Anti-Wolbachia Cell-Based Screen. To be noted: 5 µM. More on the design: scale not given: in the data most compounds retested in dose-response had high values. It counts as functional.
With `CCn1cc2c(n1)CN(C(=O)c1ccncc1)CC2COCC1CC1.O=C(O)C(F)(F)F` (stereo unspecified), the “Percent Effect” value worked out at 20.52%. Then `Cc1c(Cl)cccc1NC(=O)CCNc1ccc(C#N)cn1`, with 0.2076%. Regarding `COCCCN1CCN(C(=O)C(c2cccc(F)c2)N(C)C)CC1` (stereo unspecified), the “Percent Effect” value was determined as -8.976%. On to `CSCc1cccc(S(=O)(=O)NCc2cnn(C)c2C)c1`, for which the “Percent Effect” value is given as -8.017%. Regarding `O=C(c1ccn(-c2ccc(F)cc2)n1)N(CCO)Cc1cccnc1`, the “Percent Effect” value is given as 6.446%. For `Cc1cccc(NC(=O)N2CCCn3cnc(CN(C)C(C)C)c3C2)c1.O=C(O)C(F)(F)F`, the “Percent Effect” value is on record as 110.9%. Then `CN(C)C1CCCN(C(=O)NCCC(=O)N2CCCCCC2)C1` (stereo unspecified), with 0.3491%; and `O=C(O)C(F)(F)F.O=C(c1cnccn1)N1CCC(F)(F)C2(CCN(c3ccccn3)C2)C1` (stereo unspecified), with -12.88%. Regarding `Fc1ccc(CN2CCCC2c2cncc(-n3ccnc3)n2)cc1` (stereo unspecified), the “Percent Effect” value was -7.107%.

As to `CCCN(Cc1cccnc1)C1CC(C)(C)NC(C)(C)C1.O=C(O)CC(O)(CC(=O)O)C(=O)O`, the “Percent Effect” value is 90.76%. For `Cn1nc(C(=O)N2CCOCC2)c2c1CN(CC1CCC1)C2`, the “Percent Effect” value amounted to 98%. `O=C(O)CC(O)(CC(=O)O)C(=O)O.c1ccc(CC2CCN(Cc3ccnc(-c4cccnc4)n3)CC2)cc1`: the “Percent Effect” value is 2.968%. With `CC(C)c1cc(C2CCCN2C(=O)CN2C(=O)CCNC2=O)no1` (stereo unspecified), the “Percent Effect” value stood at 96.7%. As for `CN1C(=O)C(c2ccccc2)CC12CCN(CCN)CC2` (stereo unspecified), the “Percent Effect” value is recorded as -103.7%. Then `CC(C)Cc1noc(-c2ccc(NCc3noc(C(C)C)n3)nc2)n1`, with 13.03%; and `Cc1cccc(OCCCN2CCC(N(C)Cc3noc(C)n3)C2)c1` (stereo unspecified), with 112.7%. In the case of `c1ccc(Cc2nnc(CN3CCCCC3Cn3cncn3)o2)cc1` (stereo unspecified), the “Percent Effect” value is listed as 108.9%. On to `CCOc1cc(F)ccc1NC(=O)NCC(c1cnn(C)c1)N(C)C` (stereo unspecified), for which the “Percent Effect” value is 4.743%. As for `COc1ccnc(NC(=O)c2cscc2C)c1`, the “Percent Effect” value was found to be -3.049%. With `Cc1cnc(C)c(N2CCC(c3nccn3Cc3cscn3)CC2)n1`, the “Percent Effect” value is 32.35%. Consider `CC(C)(C)N1CC(C(=O)NCc2cn3cccnc3n2)CC1=O` (stereo unspecified), for which the “Percent Effect” value is on record as -9.989%. As for `Cn1nc(CN2CCOCC2)c2c1CN(C(=O)c1ccc[nH]1)C2`, the “Percent Effect” value is -8.763%. Next, `O=C1NCC2(CCCN(Cc3ccccc3OCCO)C2)O1` (stereo unspecified): -12.98%; `O=C(CC1CC1)N1CCCn2nnc(CNc3ncccn3)c2C1`: 92.45%; `CCc1nc(CN(C)C2CCN(Cc3cnc(C)cn3)C2)no1` (stereo unspecified): 5.773%. Take `O=c1[nH]c(-c2ccccn2)nc2c1CCN(Cc1cccc(O)c1)C2`: the “Percent Effect” value came out at 110.8%. For `O=C(c1ccc[nH]1)N1CCOC2(COCCN(c3cncnc3)C2)C1` (stereo unspecified), the “Percent Effect” value was -9.951%.

Take `O=C1C[C@@H]2CCN(Cc3ccccc3)C[C@@H]2CCN1c1ccccc1`: the “Percent Effect” value was 1.893%.

In the case of `COC(=O)c1ccc(OC)c(CN2CCN(CC(C)C)C(=O)C2C)c1` (stereo unspecified), the “Percent Effect” value is 1.65%. Next, `CC(C)CC(=O)N1CCCn2cnc(CN3CCCC3=O)c2C1`: 1.077%; `Cn1nccc1NC(=O)Cn1ccc(-c2ccc3c(c2)OCO3)n1`: 132.1%; `Cc1ccc(OC2(C(=O)O)CCN(C(=O)c3ccoc3C)CC2)cn1`: -1.307%.

As to `CCS(=O)(=O)NC(C(=O)NC)c1ccc(F)c(F)c1` (stereo unspecified), the “Percent Effect” value was -1.609%. For the compound `c1ncn(Cc2ccc(CNCc3ccc4c(c3)OCCO4)cc2)n1`, the “Percent Effect” value is 118.2%.

On to `Cc1cc(C(=O)N2CCCC(n3cncn3)C2)nn1C` (stereo unspecified), for which the “Percent Effect” value turned out to be 113.3%. On to `CC(C)(C)c1noc(CCCC(=O)N2CCNC(=O)CC2)n1`, for which the “Percent Effect” value is -18.62%. For `N#Cc1c(F)cccc1N1CCN(S(=O)(=O)c2cccs2)CC1`, the “Percent Effect” value is -7.537%. For the compound `Cc1cccc(N(CCC#N)S(=O)(=O)CC2CCCCO2)c1` (stereo unspecified), the “Percent Effect” value was -8.784%. For the compound `CC1CCCN(C(=O)CCNS(=O)(=O)c2cccnc2)C1` (stereo unspecified), the “Percent Effect” value was 5.119%. Take `O=C(O)c1cc(S(=O)(=O)Nc2cc(F)ccc2F)cc2c1OCCO2`: the “Percent Effect” value came to 0.9161%. Consider `CN(C)c1ncncc1NC(=O)Cc1c[nH]c2ccc(F)cc12`, for which the “Percent Effect” value is on record as -1.659%.

`Cc1ccc(S(=O)(=O)Nc2c(C)nc(N3CCCC3)nc2C)cc1`: the “Percent Effect” value was found to be 15.76%. As to `Cc1cc(CN(C)CC2CC(C3CCCCC3)=NO2)no1` (stereo unspecified), the “Percent Effect” value was determined as 7.354%. For `CC1c2ncc(CNC(=O)C3CC3)n2CCN1Cc1nccs1.O=C(O)C(F)(F)F` (stereo unspecified), the “Percent Effect” value was found to be 120.4%. As to `Cc1nonc1CN(C)Cc1cnn(-c2ccc(F)cc2)c1`, the “Percent Effect” value was 116.4%.

Consider `CC(C)CC(=O)N1CC(=O)N(CCc2ccccc2)CC(O)C1` (stereo unspecified), for which the “Percent Effect” value is recorded as 118.7%. `COC(=O)N1CCN(c2ncnc3nc(C)cc(C)c23)CC1`: the “Percent Effect” value is 98.52%.

Take `O=C(NC[C@H]1OC[C@@H](NC2CCC(F)(F)CC2)[C@@H]1O)C1CCCC1`: the “Percent Effect” value is 8.921%. As to `O=C(NCc1ccccc1)c1nnc2ccc(N3CCOCC3)cc2n1`, the “Percent Effect” value came out at 4.321%. In the case of `CCOC(=O)C1CCN(C(=O)c2cc(F)ccc2-n2cnnn2)CC1`, the “Percent Effect” value worked out at 122.3%.

For the compound `Cc1ccc2nc(CN3CCC(O)(CN4CCCC4)CC3)cc(O)c2c1`, the “Percent Effect” value is recorded as 3.677%. For the compound `COCCOCC(=O)NC(C#N)c1cc(Cl)cc(Cl)c1` (stereo unspecified), the “Percent Effect” value was -3.504%. For the compound `O=C(O)C(F)(F)F.c1ccc(C[C@H]2CN(C3CCOCC3)CC[C@H]2OCC2CC2)cc1`, the “Percent Effect” value is listed as -4.378%.

`CC(C)(C)NC(=O)NC(=O)COc1nc(C(C)(C)C)no1`: the “Percent Effect” value is listed as -2.31%. Consider `COc1ccc(C(C(=O)O)N(C)CCN2CCCC2)cc1F` (stereo unspecified), for which the “Percent Effect” value was 3.754%. Next, `CN1CC(C(=O)N2CCN(c3cccc(Cl)c3)C(=O)C2)NC1=O` (stereo unspecified): 98.1%. Then `Cc1nc(NC(=O)CN2C(=O)c3ccccc3NC2C(C)C)sc1C` (stereo unspecified), with 126.1%; and `Cc1n[nH]c(C)c1CCC(=O)N1CCc2c(nc[nH]c2=O)C1`, with 106.7%.

Regarding `Cc1noc(C)c1CN1C[C@H](OCC2CCN(C)CC2)[C@H]2COC[C@H]21.O=C(O)C(F)(F)F.O=C(O)C(F)(F)F`, the “Percent Effect” value is reported as 122.2%. Then `CC(CNC(=O)c1cccc(-n2cccn2)c1)Cn1ccnc1` (stereo unspecified), with -7.057%; and `COCC1c2c(cnn2C)CCN1C(=O)c1ccc2c(c1)OCO2` (stereo unspecified), with 20.59%; and `CC1(c2ccccc2)CCC(=O)N(CCN2CCCOC2=O)C1` (stereo unspecified), with -2.659%. For the compound `CC1CCN(CCNC(=O)c2ccccc2N2CCOCC2)CC1`, the “Percent Effect” value is -0.8532%. As for `CCN(CC)CC[C@H]1CN(C(=O)c2ccc(F)cc2)CC[C@H]1CC(=O)O`, the “Percent Effect” value turned out to be 0.9693%.

Take `Cc1cc(CNC(=O)c2cccs2)ccc1S(C)(=O)=O`: the “Percent Effect” value is given as -1.482%. Next, `c1c(-c2nc(CN3CCOCC3)no2)nnn1CC1CCCCC1`: -29.06%; `COCc1cc(CN(C)C(=O)CCC(=O)Nc2cc(C)ccc2F)n[nH]1`: -13.49%. As to `Cc1noc(C)c1C(=O)N1CCCC(c2nccn2Cc2cscn2)C1` (stereo unspecified), the “Percent Effect” value is recorded as -18.15%. Turning to `CCN(CC)c1ncccc1CNC(=O)c1cc2nc(C)cc(C)n2n1`, the “Percent Effect” value is -11.51%. In the case of `CCCc1nc(CN2CCOC(Cn3cncn3)C2)no1` (stereo unspecified), the “Percent Effect” value was 3.436%.

On to `O=C(C1CCCC1)N1CC2(CCN(C3COC3)C2)Cc2ccccc21` (stereo unspecified), for which the “Percent Effect” value was determined as 95.07%. Regarding `c1cc(C2CCCN2CC2CC2)n[nH]1` (stereo unspecified), the “Percent Effect” value turned out to be 189.2%. Consider `COC(=O)c1oc(CNC(C)(C)c2ccc3c(c2)OCO3)cc1C`, for which the “Percent Effect” value was determined as -12.91%.

In the case of `O=C(NCc1ccccc1CN1CCOCC1)Nc1nncs1`, the “Percent Effect” value is listed as 33.23%.

On to `CCC(=O)Nc1nnc(CCOc2cccc(OC)c2)s1`, for which the “Percent Effect” value was 0.4737%. With `COc1cccc(OC)c1CNC(Cc1ccsc1)c1ccc(C)cn1` (stereo unspecified), the “Percent Effect” value came to 169.8%. As for `Cc1[nH]c(=O)[nH]c(=O)c1CN1CCCC(CCc2ccc(F)c(F)c2)C1` (stereo unspecified), the “Percent Effect” value is 8.003%. Consider `Cn1cc(C[C@H]2[C@H](N3CCOCC3)CCN2C(=O)c2ccc[nH]2)cn1`, for which the “Percent Effect” value was -3.493%. In the case of `COc1ccc(CN2CCC(c3nnc(-c4scnc4C)o3)CC2)cc1`, the “Percent Effect” value is reported as 115.7%. Consider `O=C(NC[C@H]1OC[C@@H](NCc2ccccc2)[C@@H]1O)Nc1ccccc1`, for which the “Percent Effect” value is -15.87%.

For the compound `CCN(CC1CCOC1)C(=O)Nc1ccc(OC)nc1` (stereo unspecified), the “Percent Effect” value is given as 9.48%. Next, `CC(C)(C)CN1CCC(c2nnc(Cn3ccnc3)n2C2CC2)CC1`: -15.12%; `Cc1nc(C(F)(F)F)nc(N2CCC(O)(C(=O)O)CC2)c1C`: -14.39%. Take `CC(=O)N(C)Cc1ccc(OCc2cccs2)cc1`: the “Percent Effect” value is on record as 14.59%. For the compound `CC(C)(C)OC(=O)NC1CCCN(Cc2cccc(O)c2)C1` (stereo unspecified), the “Percent Effect” value is -3.79%. With `COc1ccc2c(c1)C(C(=O)N(C)CCc1cnn(C)c1)CC(=O)N2` (stereo unspecified), the “Percent Effect” value is on record as 2.797%.
